Screens as filed in PubChem.
CHRM1 agonist – human M1 muscarinic receptor agonists, primary screen, Fluo-8 calcium fluorescence, CHO-K1 cells, HTS | Muscarinic acetylcholine receptor M1 (Homo sapiens), P11229 | activation, % at 3 µM | actives 0.33% (n = 360,000) | CHO-K1 hM1, agonist mode; 0% DMSO, 100% acetylcholine EC100;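 active = activation above the run's mean compound activation plus 3 SD, cut at about 16% in these data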;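 note: peak over basal fluorescence ratio within a 140 s kinetic read after compound addition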
Target sequence (P11229 whole entry, looked up): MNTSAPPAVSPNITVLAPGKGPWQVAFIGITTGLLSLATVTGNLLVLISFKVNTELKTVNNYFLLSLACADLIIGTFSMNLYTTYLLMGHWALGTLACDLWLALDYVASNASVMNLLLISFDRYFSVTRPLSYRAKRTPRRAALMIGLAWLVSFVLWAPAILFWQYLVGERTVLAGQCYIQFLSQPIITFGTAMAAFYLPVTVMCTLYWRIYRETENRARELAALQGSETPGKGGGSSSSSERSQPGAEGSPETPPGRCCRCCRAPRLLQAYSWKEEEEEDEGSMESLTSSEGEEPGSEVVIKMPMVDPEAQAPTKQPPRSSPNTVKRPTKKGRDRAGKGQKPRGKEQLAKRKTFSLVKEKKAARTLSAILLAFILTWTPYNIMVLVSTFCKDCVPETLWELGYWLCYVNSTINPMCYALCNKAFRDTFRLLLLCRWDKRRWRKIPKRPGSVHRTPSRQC
M1 ag parental – counter-screen for M1 agonists: effect in parental CHO-K1 cells; Fluo-8 calcium fluorescence; scaled to maximal ATP response, vehicle zero; activation, % at 3 µM; actives 0.48% (n = 360,000); AID 602248, 2012; in the data active = activation above about 15%;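 note: untransfected CHO-K1 host cells lacking M1 receptor as counterscreen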
M1 PAM – human M1 muscarinic receptor positive allosteric modulators, primary screen, CHO-K1 cells, Fluo-8 calcium fluorescence, 1536-well; actives 0.088% (n = 360,000); Muscarinic acetylcholine receptor M1 (Homo sapiens), P11229; CHO-K1 hM1, ACh EC20; 0% = ACh EC20, 100% = maximal ACh; activation, % at 3 µM; in the data active = activation above about 19%, passing the limit was not always enough
CHO-K1 Ca antag – counter-screen for M1 antagonists: effect in parental CHO-K1 cells. ATP-induced calcium, Fluo-8 fluorescence. inhibition, % at 3 µM. actives 0.6% (n = 360,000). AID 602250;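 active = inhibition above a per-plate cutoff, the plate's mean sample inhibition plus 3 SD, cut at about 24% in these data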
CHO-K1 Ca PAM – nonselective calcium activators in parental CHO-K1 cells, primary screen, counter-screen for M1 PAM project, cell-based, Fluo-8 calcium fluorescence, full deck, 1536-well; ATP EC20; 0% at ATP EC20, 100% at ATP max; activation, % at 3 µM; actives 0.02% (n = 360,000);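 active = activation above the run cutoff, the mean activation of all test compounds plus 3 SD, cut at about 40% in these data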;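 note: peak over basal fluorescence ratio in a 140 s read after ATP addition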
M1 antag – human M1 muscarinic receptor antagonists, primary screen, CHO-K1 cells, Fluo-8 calcium fluorescence, 1536-well; Muscarinic acetylcholine receptor M1 (Homo sapiens), P11229; CHO-K1 hM1, ACh EC80 antagonist; inhibition, % at 3 µM; actives 1.3% (n = 360,000); AID 588852, 2011;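 active = percent inhibition above its own plate's cutoff, namely the mean of that plate's compound wells plus 3 SD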;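 note: peak over basal fluorescence ratio during 140 s after agonist addition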
Each line names hits and unclear results; the compound was inactive in the other large screens. Most compounds without a hit are left out; they make up all but 2.4% or so of the library.

Cc1ccc(C(=O)NC(=S)Nc2ccc(CN3CCOCC3)cc2)cc1	none
CCOC(=O)c1c2n(c3c(NCc4ccccc4)ncnc13)CCCC2	CHO-K1 Ca antag 24
Cc1ccc(N(CC(=O)N2CCc3ccccc3C2)S(C)(=O)=O)cc1	none
CC(C)N(C(=O)COC(=O)c1cccc(N(C)C)c1)c1ccccc1	none
CCc1cc(C(=O)NCC2CCCO2)sc1C (stereo not drawn)	none
Cc1ccc(NS(=O)(=O)c2cccc3nsnc23)cc1C	M1 antag 39.8
COc1ccc(CC(=O)NC(=S)Nc2cccc(CO)c2)cc1	CHRM1 agonist 29
NC(=O)c1nsc(C(=O)N(c2ccccc2)C(C(=O)NC2CCCCC2)c2ccc(O)cc2)c1N (stereo not drawn)	none
COc1ccc2c(c1)CCN(C(=O)CCl)C2C1C(=O)CCCC1=O (stereo not drawn)	CHRM1 agonist 25
O=C(NCc1ccco1)c1ccc(CN2CCOCC2)cc1	CHO-K1 Ca antag 24.2
CN1C(=O)C(CC(=O)Nc2ccc(F)cc2)N(NC(=O)c2cccc(F)c2)C1=S (stereo not drawn)	M1 antag 50
COC(=O)c1cnc(Nc2nc(C(N)Cc3ccccc3)cs2)nc1C(F)(F)F (stereo not drawn)	M1 PAM 26
OCC1(Cc2ccc(Cl)cc2)CCN(Cc2ccc(Oc3ncccn3)cc2)CC1	M1 antag 44
O=C(c1ccc(COc2ccccc2Br)o1)N1N=C(C(F)F)CC1(O)C(F)F (stereo not drawn)	none
COc1ccc(CCNC(=O)COC(=O)CSc2ccc(C(N)=O)cc2[N+](=O)[O-])cc1OC	none
CCc1ccc(NC(=O)c2nc(S(=O)(=O)Cc3ccccc3)ncc2Cl)cc1	CHO-K1 Ca antag 30
CCC(c1nnnn1-c1ccc2c(c1)OCCO2)N1CCN(c2ccc(C(F)(F)F)cc2[N+](=O)[O-])CC1 (stereo not drawn)	none (no result: CHRM1 agonist, M1 PAM, M1 antag)
COc1ccc(-c2sc3cc4c(cc3c2C#Cc2ccc(N)cc2)OCO4)cc1	none
CC(OC(=O)C1CC(=O)N(Cc2ccco2)C1)C(=O)Nc1cccc(C#N)c1 (stereo not drawn)	none
CCN(CC)C(=O)c1ncn2c1C(=O)N(C)CC2	CHO-K1 Ca antag 27.3
Cc1ccc(C(=O)N/C(=C\c2ccco2)C(=O)NCCN2CCCCC2)cc1C	none
Cc1ccc(CN2CCC[C@]3(N[C@H](c4ccccc4)[C@@H]4C(=O)N(Cc5ccccc5)C(=O)[C@@H]43)C2=O)cc1	CHO-K1 Ca antag 29
COc1cccc(NC(=O)Nc2nc(SC)ns2)c1	none
Cc1nc2nc(SCC(=O)NCCCN3CCCCC3)nn2c(C)c1Cc1ccccc1	none
O=C(CNS(=O)(=O)c1ccc(Br)s1)NCc1ccccc1	none
Cc1ccc(SCC(=O)NC(=O)c2ccccc2Br)c(C)c1	none
CC(=O)N1c2ccc(S(=O)(=O)N3CCC(C(=O)Nc4cccc(C(F)(F)F)c4)CC3)cc2CC1C (stereo not drawn)	CHO-K1 Ca antag 32
Cc1ccc(Cl)c(NC(=O)CSc2n[nH]c(=O)n2C2CC2)c1Cl	none
CN(C)CC/C=C1/c2ccccc2COc2ccc(CC(=O)O)cc21	none
CCN1/C(=C/c2ccc3ccccc3[n+]2CC)C=Cc2ccccc21	CHO-K1 Ca antag 32, M1 antag 48
CCOC(=O)c1[nH]c(C)c(/C(O)=C2\C(=O)C(=O)N(CCCN(CC)CC)C2c2cccnc2)c1C (stereo not drawn)	none
O=C1C[C@@H](c2ccc(O)cc2)Oc2cc(O)cc(O)c21	none
Cc1ccccc1S(=O)(=O)N1C[C@H]2CON(C)[C@H]2C[C@H]1c1cccc(-c2ccccc2)c1	none
CN1C(CC(=O)Nc2ccc(Cl)cc2Cl)c2ccccc2CC1(C)C (stereo not drawn)	M1 antag 34
